Reference: PubChem BioAssay AID463173 (ICCB-Longwood Screening Facility, Harvard Medical School, 2010)
Hit rate of the full screen: of about 52,000 compounds, about 1,700 (3.3%) were called active. Many of the other results were omitted from the sample, so actives are more common in it than they were. A number with no mark means an inactive call. Cut-off read from the data, not from the text of the source: active = survival mostly below about 52% (no sharp cut-off); inactive = mostly above about 56%.

System: Wild type
Assay: S. aureus survival, RN4220 and DeltatarO strains – OD600, teichoic acid synthesis inhibitors, primary screen (AID 463173)
Settings: S. aureus RN4220 wild type/DeltatarO growth, OD600, 18 h, active compounds read low, screened at 18.75 µg/mL (by protocol)

Compared with `Cc1ccc(Nc2c(-c3ccc(C)cc3)nc3ccc(C)cn23)cc1`, `COCCNc1c(-c2ccc(N)cc2)nc2ccc(C)cn12` is lower in survival: 121% for the first, 101% for the second.

Compared with `CC(=O)N1c2ccccc2CC1C(=O)N1CCN(c2ccccc2F)CC1` (stereo not drawn), `CCCN1CCN(C(=O)Cn2c(-c3cccs3)cc3cc(F)ccc32)CC1` is higher in survival: 71% for the first, 85% for the second.

Going from `CCOc1ccc(NC(=O)/C=C\C(=O)N(c2ccc(C(C)C)cc2)C(C(=O)NCc2ccco2)c2ccc(F)cc2)cc1` (stereo not drawn) to `CC(=O)c1ccc(NC(=O)Cn2ncc3c(C)n(Cc4ccc(F)cc4)c(C)c3c2=O)cc1`, the survival rises from 51% to 74%.

First: Cc1cccc(NC(=O)CN2C(=O)COc3ccc(S(=O)(=O)Nc4ccccc4)cc32)c1C
Second: COc1ccc(NC(=O)Cn2cc(S(=O)(=O)c3ccccc3)c(=O)c3cc4c(cc32)OCO4)cc1
The survival of the first is higher: 123% for the first, 79% for the second.

`Cc1c(Cl)cccc1NC(=O)c1cc2nc(-c3ccc4c(c3)OCO4)cc(C(F)(F)F)n2n1` and `Cc1ccc2occ(-c3cc(-c4ccc(F)cc4)nc4c3COc3ccc(F)cc3-4)c(=O)c2c1` are the same in survival: 76% for the first, 76% for the second.

First: CCOc1ccc(-c2nnc(Nc3ccc(S(N)(=O)=O)cc3)c3ccccc23)cc1
Second: COc1ccc(S(=O)(=O)N(CCc2ccccc2)CC(=O)NCc2ccc(C)cc2)cc1
The survival of the first is higher: 88% for the first, 67% for the second.

Going from `CCOc1ccc(-c2ncccc2O)cc1` to `CCOC(=O)CSc1nnc(-c2ccc(OC)cc2)o1`, the survival falls from 106% to 72%.

First: Cc1ccccc1CCNC(=O)c1cc2ccccn2n1
Second: CC(=O)NC1N=C(C)N(c2ccccc2)C1=O (stereo not drawn)
The survival of the first is lower: 84% for the first, 101% for the second.

Going from `CCOC(=O)C1CCN(S(=O)(=O)c2ccc3c(c2)NC(=O)C(C)C(=O)N3)CC1` (stereo not drawn) to `CCCCNC(=O)CN1C(=O)CSc2ccc(S(=O)(=O)N3CCC(C)CC3)cc21`, the survival falls from 114% to 92%.

Going from `Cc1ccc(N(C)S(=O)(=O)c2c(-c3ccccc3)csc2C(=O)O)cc1` to `Cc1ccc(C2c3[nH]c4ccccc4c3CCN2C(=O)c2ccc(N(C)C)cc2)cc1` (stereo not drawn), the survival rises from 61% to 68%.

First: COC(=O)c1ccccc1NC(=O)c1nc(-c2ccc(C)cc2)n2c1CCCCC2
Second: COC(=O)c1ccccc1NC(=O)NCCc1c(C)nn(C)c1C
The survival of the first is higher: 86% for the first, 82% for the second.

First: COc1ccc(C(=O)Oc2ccc3oc(=O)sc3c2)cc1
Second: COc1ccc(-c2nnc(SCC(=O)Oc3cc(C)ccc3C)o2)cc1
The survival of the first is higher: 95% for the first, 86% for the second.

First: COCCn1ccc2c(OCC(=O)Nc3cccc(OC)c3)cccc2c1=O
Second: CCn1ccc2c(OCC(=O)Nc3ccc(C(C)=O)cc3)cccc2c1=O
The survival of the first is higher: 90% for the first, 53% for the second.

First: CCn1ccc2c(OCC(=O)Nc3ccccc3C(F)(F)F)cccc2c1=O
Second: CCn1ccc2c(OCC(=O)NCc3ccccc3)cccc2c1=O
The survival of the first is higher: 80% for the first, 66% for the second.

First: Cc1ccc2c(CC(=O)N(Cc3ccc(N(C)C)cc3)Cc3ccco3)coc2c1C
Second: Cc1cccc(CCn2c(=O)c3ccccc3n(Cc3cccc(F)c3)c2=O)c1
The survival of the first is lower: 70% for the first, 82% for the second.

Compared with `CCc1nn(CC(=O)Nc2ccc(C)cc2C)c(=O)c2cc3sccc3n12`, `COC(=O)c1cc2sccc2n1Cc1ccc(F)cc1` is higher in survival: 90% for the first, 135% for the second.

Compared with `Cc1cc(C)cc(NC(=O)CSc2nncn3c2cc2occc23)c1`, `COC(=O)c1cc2sc(C)cc2n1Cc1ccc(Br)cc1F` is higher in survival: 66% for the first, 76% for the second.

Going from `Cc1ccc(CNS(=O)(=O)c2ccc3c(c2)CC(C)N3C(=O)C2CCC2)cc1` (stereo not drawn) to `Cc1ccc(CSc2nnc(-c3ccc(O)cc3)o2)cc1`, the survival rises from 97% to 108%.

Compared with `Cc1ccsc1CN(C(=O)c1ccc(OCC(C)C)cc1)C1CCS(=O)(=O)C1` (stereo not drawn), `COc1ccccc1NC(=O)CN(C)S(=O)(=O)c1cccc2cccnc12` is higher in survival: 85% for the first, 117% for the second.

Going from `CCCCN(c1ccccc1)c1ncnc2c1cnn2-c1cccc(C)c1` to `COc1cc(CN(C(=O)Nc2ccccc2)c2ccccn2)cc(OC)c1OC`, the survival rises from 68% to 86%.

Going from `COC(=O)c1cc2sc(C)cc2n1Cc1ccc(F)cc1Cl` to `COC(=O)c1cc2sc(C)cc2n1Cc1ccccc1`, the survival rises from 65% to 83%.

First: COc1ccc(NC(=O)NCCc2c(C)nn(C)c2C)c(OC)c1
Second: Cc1nn(C)c(C)c1CCNC(=O)Nc1cccc(Cl)c1C
The survival of the first is lower: 57% for the first, 63% for the second.

Compared with `COC(=O)c1ccc(Cl)cc1NC(=O)NCCc1c(C)nn(C)c1C`, `CNC(=S)N(CCN1CCOCC1)Cc1cc2cc(C)c(Cl)cc2[nH]c1=O` is higher in survival: 55% for the first, 113% for the second.

Going from `CCc1cccc(C)c1Nc1c(-c2ccsc2)nc2ncccn12` to `Cc1cccn2c(=O)c(/C=C(\C#N)c3nc4ccccc4s3)c(Oc3ccc(Br)cc3)nc12`, the survival rises from 66% to 129%.

Going from `O=C(NCc1cccc(Cl)c1)c1cc2ccc3cccnc3c2[nH]1` to `N#Cc1ccccc1CSc1nnc(-c2ccc(Br)cc2)o1`, the survival falls from 82% to 73%.

Going from `N#Cc1ccc(CSc2nnc(-c3ccc(Br)cc3)o2)cc1` to `Cc1ccc(-c2nnc(SCc3ccccc3C#N)o2)cc1`, the survival falls from 74% to 66%.

With `Cc1ccc2nc(-c3ccc(F)cc3)c(NC(C)(C)CC(C)(C)C)n2c1` the survival was 14% (active).
With `CCCCOc1nnc(-c2ccc(OCC)cc2)c2ccccc12` the survival was -1% (active).
With `CCn1ccc2c(OCC(=O)Nc3ccccc3C)cccc2c1=O` the survival was 0% (active).
For `CCn1ccc2c(OCC(=O)Nc3ccc(OC)cc3OC)cccc2c1=O`, the survival was -3% (active).
`COC(=O)c1cc2sc(C)cc2n1Cc1cccc(OC)c1` was tested, and the survival was 0% (active).
In the case of `C=Cc1ccc(Cn2c(C(=O)OC)cc3sc(C)cc32)cc1`, the survival was 0% (active).
`COc1ccc(Cl)cc1NC(=O)NCCc1c(C)nn(C)c1C` was tested, and the survival was -3% (active).
`Cc1nn(C)c(C)c1CCNC(=O)Nc1ccccc1C(F)(F)F` was tested, and the survival was 1% (active).
For `CCCCCSc1nnc(-c2ccc(Br)cc2)o1`, the survival was -1% (active).
With `CCCCOC(=O)CSc1nnc(-c2ccc(C)cc2)o1` the survival was 8% (active).
`Cc1ccc(-c2nnc(SCc3ccccc3C)o2)cc1` was tested, and the survival was -4% (active).
